Bioassay records (PubChem)
Shiga inhibitor = inhibitors of Shiga toxin in Vero cells | Vero cells, Shiga toxin protein synthesis inhibition reporter | inhibition, % at 38.7 µM | AID 2315 | hit rate 9.2% among 290,000; in the data active = inhibition mostly above about 28%, no sharp cut-off; inactive = mostly below about 43%; note: 0% is about no effect
HCMV antiviral = blocks human cytomegalovirus replication; HFF cells, HCMV-luciferase reporter, 72 h; active compounds read low; activity change, negative = inhibition, % at 57.5 µM; hit rate 4.5% among 410,000; AID 1259415; in the data active = activity change below about -60%; inconclusive = no clear call, values can overlap the other calls; inactive = above about -39%; note: % is set by controls: 0 for no effect and ±100 for the full control effect
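Screen run at 2 compound doses on HFFs infected with reporter HCMV, MOI 1 PFU/cell. Luciferase activity from cell lysates at 72 h post infection gave inhibition relative to buffer-only and Salinomycin wells.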
CHX counter = counter-screen hit for Shiga toxin inhibitors, cycloheximide. cell reporter, cycloheximide protein synthesis inhibition counterscreen. max response, %. hit rate 12% among 300,000. AID 2314; in the data active = max response mostly above about 13%, no sharp cut-off; inactive = mostly below about 14%; note: read at 38.3 µM for the half of the compounds with a filed dose; 0% is about no effect
Pf growth 96h = P. falciparum growth inhibition at 96 hours. P. falciparum luciferase reporter growth, 96 h. Potency, µM (series often up to 28.7 µM), for the others: at the top dose activity change, negative = inhibition, hits mostly inhibitors. hit rate 6.9% among 320,000; note: potency is the fitted concentration of half-maximal effect; % is set by controls: 0 for no effect and ±100 for the full control effect
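P. falciparum expressing integrated firefly luciferase grown in erythrocytes (2% hematocrit, 0.05% parasitemia final) with compounds for 96 hours at 37 C, 5% CO2. Growth inhibition read as loss of luminescence after adding luciferase detection reagent.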
HCV inhibitor = HCV inhibition; hit rate 3.4% among 340,000; Huh7.5.1 HCVcc-Cre infection, luciferase reporter, 44 h; Potency, µM (highest dose often 41.8 µM), inactives show top-dose activity change, negative = inhibition, most hits filed as inhibitors; AID 651820; note: potency is the fitted concentration of half-maximal effect; % is set by controls: 0 for no effect and ±100 for the full control effect
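After 44 h co-culture of compound, cells and HCVcc-Cre (~0.5 moi), substrate is added for 15 min at room temperature and luciferase measured over 15 sec. Cells were seeded at 1,000/well and pre-cultured 4 h.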
Pf growth 48h = inhibits P. falciparum growth in the first generation, 48 h | P. falciparum luciferase growth in erythrocytes, 48 h | Potency, µM (doses to about 28.7 µM), without a hit: at the top dose activity change, negative = inhibition, most hits filed as inhibitors | hit rate 5.9% among 310,000; note: potency is the fitted concentration of half-maximal effect; % is set by controls: 0 for no effect and ±100 for the full control effect
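Compounds are pin-transferred into medium, infected erythrocytes (2% hematocrit, 0.1% parasitemia final) are added, and plates sit one parasite generation at 37 C in 5% CO2. Detection reagent is then added and luminescence measured.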
Starred values were filed as active, the others as inactive; ? = inconclusive; · = not tested or not shown. Rows were chosen to be rich in hits. Some 21% of all compounds tested hit in one or more screens of this group. Unless noted, calls come from the whole dose curve; as a rule, active = well fitted inhibition curve with a large enough effect; inconclusive = small, poorly fitted or top-dose-only effect, or another doubt; inactive = no such curve, though single readings can be large or run the other way.

SMILES	Shiga inhibitor	HCMV antiviral	CHX counter	Pf growth 96h	HCV inhibitor	Pf growth 48h
COc1ccc2cc3cc(C(=O)NCCC(C)C)oc3nc2c1	51.0	-38.0	-0.8	-3.5%	?	?
COc1ccc(CCN2CN(S(=O)(=O)c3ccccc3)c3nc4ccccc4nc32)cc1OC	-12.9	-65.6*	-3.6	?	?	?
COc1ccc(CCC(=O)Nc2ccc3c(c2)OCCO3)cc1	38.7	-6.2	26.4*	3.2%	12.5%	38.5%
O=C(NCc1ccccc1F)c1ccc(CN2CC(=O)N3CCCCC3C2=O)cc1 (configuration not stated)	·	17.0	·	·	·	·
COc1cc(O)c(C(CCN2CCCC(C)C2)c2ccc3c(c2)OCO3)c(OC)c1 (configuration not stated)	-5.3	-2.5	-8.5	0.586µM*	?	0.657µM*
Cc1cccc(OCC(=O)Nc2ccc(OCc3cc(=O)n4cc(C)ccc4n3)cc2)c1	·	10.9	·	·	·	·
Cc1ccc(OCCOC(=O)CN2C(=O)NC3(CCCC3)C2=O)cc1	·	-38.1	·	89.0%	14.5%	0.0%
CN(C)S(=O)(=O)c1ccc(C(=O)NCCS(=O)(=O)N2CCN(c3ccccc3)CC2)cc1	·	-6.5	·	·	·	·
Cc1ccc(CN(Cc2cc3cccc(C)c3[nH]c2=O)C(=S)NCCCN(C)C)cc1	-19.8	?	-2.6	10.6%	35.5µM*	?
O=c1c2cc(NC(=S)N3CCCC3)ccc2nc2n1CCCCC2	-10.2	?	-2.0	?	9.8%	3.0%
COc1cc(/C=N/NC(=O)c2csc3c2CCCC3)cc(OC)c1O	16.5*	-26.4	-2.7	-18.9%	8.3%	1.8%
COc1ccccc1NC(=O)C(C)OC(=O)CCNS(=O)(=O)c1ccc(C)c(C)c1 (configuration not stated)	·	-6.6	·	24.1%	-7.6%	1.3%
Cc1cc(C)c(C)c(OCCN2CC(C)OC(C)C2)c1 (configuration not stated)	·	16.2	-3.1	-0.1%	-3.4%	69.0%
CC1CCN(C(=O)CSc2nc(N)c3c4c(sc3n2)CN(C)CC4)CC1	-2.0	·	-5.9	0.828µM*	7.2%	2.33µM*
CCN1CCN(CCC(=O)Nc2ccc(C)cc2)CC1	-11.1	22.6	1.3	?	-3.6%	18.1%
COc1ccc(Nc2nc(Cl)nc(Nc3ccc(OC)cc3OC)n2)c(OC)c1	-1.9	-10.8	-4.0	18.4%	?	-7.5%
COc1cc(NC(=O)c2cc(S(=O)(=O)N3CCC(C)CC3)cn2C)cc(OC)c1OC	·	-102.3*	·	·	·	·
COc1ccc(/C=C/c2nnc(NC(=O)C(C)(C)C)s2)cc1	26.2	-12.1	22.0*	-17.7%	-9.7%	-24.6%
COc1ccccc1NC(=O)NC1CC(=O)N(c2ccc3c(c2)OCCO3)C1 (configuration not stated)	·	18.5	·	-0.9%	12.9%	11.0%
C/C(=N\NC(=O)CCC(=O)Nc1ccc(C)c(C)c1)C1CC1	14.7	-0.7	10.9	?	2.5%	-3.1%
Cc1onc(-c2ccccc2Cl)c1C(=O)O/N=C(\N)c1ccccc1	19.0	55.2	23.1*	16.9%	?	?
CCOc1ccc(CN2CCN(CC3CC3)CC2CCO)cc1 (configuration not stated)	-11.1	82.2	0.6	-36.0%	13.3%	-1.6%
Cc1ccc2nc3n(c(=O)c2c1)CCCCC3	53.2*	1.9	31.3*	69.2%	-8.5%	43.8%
COc1ccc(S(=O)(=O)N(CC(=O)NCc2ccccc2)c2ccc(C)cc2)cc1OC	·	-105.0*	·	·	·	·
CCOP(=O)(NC12CC3CC(CC(C3)C1)C2)NC12CC3CC(CC(C3)C1)C2	-2.8	4.9	-3.7	2.94µM*	26.3%	3.7µM*
SMILES	Shiga inhibitor	HCMV antiviral	CHX counter	Pf growth 96h	HCV inhibitor	Pf growth 48h
O=[N+]([O-])c1ccc(/C=C/c2ccc3cccc(O)c3n2)cc1	98.2*	73.7	59.6*	-13.5%	-28.7%	·
Cc1ccc(C(=O)Nc2nc(=O)n(C(=O)c3ccccc3C)s2)cc1	8.1	40.8	12.7	10.3%	-17.6%	·
CC(C)C(c1nnnn1Cc1ccc(F)cc1)N1CCN(c2ccc(O)cc2)CC1 (configuration not stated)	12.2	-9.0	1.7	?	-3.6%	?
CCOC(=O)C1(Cc2cccc(OC)c2)CCCN(C(=O)c2cc(C)[nH]n2)C1 (configuration not stated)	-14.3	-26.8	-5.4	37.5%	-10.0%	24.2%
O=C(Cc1sc(Nc2ccccc2)nc1-c1ccccc1)NCc1ccccn1	53.3*	-9.6	38.9*	-6.1%	?	13.3%
Cc1ccc(C(c2nnnn2CC2CCCO2)N2CCN(C)CC2)cc1 (configuration not stated)	-6.6	-22.4	-2.3	1.6%	5.8%	19.4%
Cc1cc(Cl)ccc1OCC(=O)N(Cc1ccco1)Cc1ccco1	·	52.1	·	·	·	·
CCC1=C(c2ccc(C)cc2)S(=O)(=O)N=C1N1CCC(C(=O)Nc2ccccc2C(=O)OC)CC1	·	-1.2	·	·	·	·
COc1cccc(NC(=O)/C=C/c2ccc(S(=O)(=O)N3CCOCC3)cc2)c1	·	16.1	·	10.4µM*	?	?
COc1ccc(CC(=O)NCC(c2ccc(N(C)C)cc2)N2CCOCC2)cc1OC (configuration not stated)	·	-10.8	·	·	·	·
Cc1ccc(OCC(=O)N2CCCCCCC2)cc1C	29.1*	22.5	21.0*	11.8%	-4.0%	24.1%
Cc1ccc(NC(=O)c2ccc(OCC3CCCO3)cc2)nc1 (configuration not stated)	·	16.0	·	104.0%	-25.0%	85.2%
COc1ccc(S(=O)(=O)Nc2ccc3c(c2)N(C(C)=O)CCC3)cc1F	·	-11.1	·	·	·	·
O=C(CSc1cn(CC(=O)N2CCCC2)c2ccccc12)Nc1ccc(Cl)cc1	·	-0.6	·	·	·	·
CC(=O)Nc1ccccc1C(=O)C(=O)Nc1cccc(C(=O)N2CC(C)CC(C)C2)c1 (configuration not stated)	-12.3	32.9	9.4	?	?	1.9%
Cn1cc(CN2CCCC(C(=O)c3ccc(-c4ccccc4)c(F)c3)C2)cn1 (configuration not stated)	4.0	-12.9	-2.6	?	?	?
CC1(C(=O)Nc2ccc3c(c2)OCCO3)CCC(=O)N1C1CC1 (configuration not stated)	·	-100.2*	·	·	·	·
CCC(=O)Nc1nnc(/C=C/c2ccccc2)s1	49.4*	23.0	44.2*	57.0%	-1.8%	69.7%
